From PubChem BioAssay (NCATS)
Records with an inconclusive call do not appear. Where a call stands in place of a potency, no number is given. The source made the active and inactive calls. Calls come from the whole dose curve; as a rule, active = well fitted inhibition curve with a large enough effect; inconclusive = small, poorly fitted or top-dose-only effect; inactive = flat fitted curve, though single readings scatter.

Key:
[1] = target: Glutathione peroxidase 1 (Homo sapiens) (UniProt P07203); assay: Primary qHTS Assay for Inhibitors of Recombinant Selenoprotein Glutathione Peroxidase 1 (GPX1) (AID 1845191)
Sequence of Glutathione peroxidase 1 (Homo sapiens) (P07203 whole entry, looked up): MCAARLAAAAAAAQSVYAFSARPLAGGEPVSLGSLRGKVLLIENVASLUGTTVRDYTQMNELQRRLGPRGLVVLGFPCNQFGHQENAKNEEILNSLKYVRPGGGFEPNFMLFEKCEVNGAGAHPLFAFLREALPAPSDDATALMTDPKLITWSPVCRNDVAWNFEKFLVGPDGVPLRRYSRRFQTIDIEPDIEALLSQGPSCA
In short: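 Recombinant GPX1 (10 nM final) was preincubated with compound for 30 min at room temperature, then reacted with 1 mM GSH, 0.5 mM CHP, 0.5 mM NADPH and 100 nM glutathione reductase; NADPH fluorescence (340/450 nm) was read at 0 and 15 min.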

[2] = target: Phospholipid hydroperoxide glutathione peroxidase GPX4 (Homo sapiens) (UniProt P36969); assay: Primary qHTS Assay for Inhibitors of Recombinant Selenoprotein Glutathione Peroxidase 4 (GPX4) (AID 1845192)
Sequence of Phospholipid hydroperoxide glutathione peroxidase GPX4 (Homo sapiens) (P36969 whole entry, looked up): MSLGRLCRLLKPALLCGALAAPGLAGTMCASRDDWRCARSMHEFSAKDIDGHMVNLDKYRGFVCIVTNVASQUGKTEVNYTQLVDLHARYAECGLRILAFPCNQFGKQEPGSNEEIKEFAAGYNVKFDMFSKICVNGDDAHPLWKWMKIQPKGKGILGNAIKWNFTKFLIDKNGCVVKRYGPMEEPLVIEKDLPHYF
In short: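 GR-coupled readout: 100 nM GR, 1 mM GSH, 0.5 mM NADPH; NADPH fluorescence (ex 340/em 450 nm) read at t=0 and after 15 min RT. GPX4 200 nM, preincubated 30 min with compound; substrate 0.5 mM CHP.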
Note: nearly all actives have a fitted effect of over 65% in size.

SMILES | Potency [1] | Potency [2]
CC(=O)O[C@@H]1CC2C3CCc4cc(OC(=O)c5ccccc5)ccc4C3CCC2(C)[C@H]1OC(C)=O (stereo partly specified) | inactive | inactive
NS(=O)(=O)c1ccc(N2CCCCS2(=O)=O)cc1 | inactive | inactive
CC1CCCCN1CCCOC(=O)c1ccc(OC2CCCCC2)cc1 (stereo unspecified) | inactive | inactive
CN(C)CCN(Cc1ccsc1)c1ccccn1 | inactive | inactive
CCCCOCCOC(=O)c1cccnc1 | inactive | inactive
CC(C)=CCC/C(C)=C/CC/C(C)=C/C(=O)OCC(=O)[C@@]1(O)CC[C@H]2[C@@H]3CCC4=CC(=O)C=C[C@]4(C)[C@H]3[C@@H](O)C[C@@]21C | inactive | inactive
O=C(CCOCCOCCOCCOCCC(=O)Nc1c(I)cc(I)c(C(=O)O)c1I)Nc1c(I)cc(I)c(C(=O)O)c1I | inactive | inactive
C/C(=N/NC(=O)c1ccncc1)C(=O)O | inactive | inactive
CCC(=O)O[C@H]1[C@H](O[C@@H]2[C@@H](C)[C@H](O[C@H]3C[C@@](C)(OC)[C@@H](O)[C@H](C)O3)[C@@H](C)C(=O)O[C@H](CC)[C@@](C)(O)[C@H](O)[C@@H](C)C(=O)[C@H](C)C[C@@]2(C)O)O[C@H](C)C[C@@H]1N(C)C | inactive | inactive
CCCCN(CCN(CCCC)C(=O)N1CCOCC1)C(=O)N1CCOCC1 | inactive | inactive
O=C(O)CCC(=O)OC[C@@H](NC(=O)C(Cl)Cl)[C@H](O)c1ccc([N+](=O)[O-])cc1 | inactive | inactive
CCO[C@H](Cc1ccc(OCCc2ccc(OS(C)(=O)=O)cc2)cc1)C(=O)O | inactive | inactive
CC(=O)N(CC(=O)N(C)C)c1ccccc1 | inactive | inactive
CCN(CC)C(=O)C1CN2CCc3cc(OC)c(OC)cc3C2CC1OC(C)=O (stereo unspecified) | inactive | inactive
CC(C)(C)NCC(O)COc1ccccc1OCC1CCCO1 (stereo unspecified) | inactive | inactive
CNC[C@H](O)[C@@H](O)[C@H](O)[C@H](O)CO | inactive | inactive
O=c1[nH]c(=O)n([C@H]2O[C@H](CO)[C@@H](O)[C@@H]2O)cc1/C=C\Br | inactive | inactive
C#CC(C)(CC)OC(=O)c1ccccc1C(=O)O (stereo unspecified) | inactive | inactive
CCOC(=O)[C@H](CCc1ccccc1)N[C@@H](C)C(=O)N(CC(=O)O)C1Cc2ccccc2C1 | inactive | inactive
Cc1ccc(/C=N/n2c(-c3ccccc3)csc2=S)cc1 | inactive | inactive
C1N2CN3CN1CN(C2)C3 | inactive | inactive
OCCOCCN1CCN(C(c2ccccc2)c2ccc(Cl)cc2)CC1 (stereo unspecified) | inactive | inactive
CN1CC(=O)N2[C@H](c3ccc4c(c3)OCO4)c3[nH]c4ccccc4c3C[C@@H]2C1=O | inactive | inactive
O=C(C1CCCCC1)N1CC(=O)N2CCCc3ccccc3C2C1 (stereo unspecified) | inactive | inactive
O=C(Nc1ccc(Cl)cc1)Nc1ccc(Cl)c(Cl)c1 | inactive | inactive
CCCCC(CC)CNC(=O)CC(C)OC(=O)CCC(=O)O (stereo unspecified) | inactive | inactive
Cc1ccc(C(C)OC(=O)C2(C)CCC(C(=O)O)C2(C)C)cc1 (stereo unspecified) | inactive | inactive
CCOC(=O)c1cc(=O)c2c(OCC(COc3cccc4oc(C(=O)OCC)cc(=O)c34)OC(=O)[C@@H](N)CCCCN)cccc2o1 | inactive | inactive
